Laboratory results as given in PubChem BioAssay (NCATS).
Unmarked numbers belong to inactive results. Results filed as inconclusive are left out. Calls of active or inactive are those of the source. Unless noted, calls come from the whole dose curve; as a rule, active = well fitted curve in either direction with a large enough effect (not every such curve was filed as active); inconclusive = small, poorly fitted or top-dose-only effect, or another doubt; inactive = flat fitted curve, though single readings scatter.

How the values were obtained:
[1] = AP1 Signaling Pathway (AID 357); conditions: ME-180 AP-1-bla reporter, EGF-induced, beta-lactamase ratio, 5 h; at 17.2 µM (top of the series) unless noted;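 note: ME-180 reporter cells stimulated with EGF at its EC50 level; % is set by controls: 0 for no effect and ±100 for the full control effect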
How it was run: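 AP-1-bla ME-180 cells, Opti-MEM + 0.5% dialyzed FBS, plated overnight 37 °C. Cpd titration + EC50 EGF, 5 h 37 °C. CCF4 2.5 h RT; ex 405, em 460/530 ratio → %activity, AC50.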

[2] = NFAT Signaling Pathway (AID 444); conditions: Jurkat NFAT-bla M1, carbachol, beta-lactamase ratio, 5 h; at 17.2 µM (top of the series) unless noted;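 note: carbachol stimulus at about its EC50 of 1 µM final; % is set by controls: 0 for no effect and ±100 for the full control effect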
How it was run: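 Read-out: CCF4 FRET ratio (460 nm/530 nm) after 1 h RT dye loading, used for %activity and AC50 from titration series. Cells: Jurkat NFAT-β-lactamase/M1 line, treated with compound plus 1 uM carbachol for 5 h, 37 °C.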

[3] = Stat Signaling Pathway (AID 446); conditions: ME-180 (cervical carcinoma) SIE beta-lactamase reporter, IL-6 stimulated, 5 h; at 17.2 µM (top of the series) unless noted;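 note: ME-180 cervical cancer cells given 40 pM IL-6 alongside compound; SIE-controlled beta-lactamase reporter measured as 460/530 nm FRET emission ratio; % is set by controls: 0 for no effect and ±100 for the full control effect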
How it was run: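 Emission at 460 and 530 nm (excitation 405 nm) reports SIE-controlled beta-lactamase in ME-180 cells. Cells received compound with 40 pM IL-6 for 5 hrs at 37 C; data scaled between 300 pM IL-6 and 125 nM JAK-inhibitor controls.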

[4] = biological target: Glucocorticoid receptor (Homo sapiens) (UniProt P04150); assay: GR-GFP Redistribution (AID 450;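 active = compounds whose dose series gives a full or clear partial fitted curve of increased nuclear translocation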; note: potency is the fitted concentration of half-maximal effect)
Glucocorticoid receptor (Homo sapiens), sequence (P04150 whole entry, looked up): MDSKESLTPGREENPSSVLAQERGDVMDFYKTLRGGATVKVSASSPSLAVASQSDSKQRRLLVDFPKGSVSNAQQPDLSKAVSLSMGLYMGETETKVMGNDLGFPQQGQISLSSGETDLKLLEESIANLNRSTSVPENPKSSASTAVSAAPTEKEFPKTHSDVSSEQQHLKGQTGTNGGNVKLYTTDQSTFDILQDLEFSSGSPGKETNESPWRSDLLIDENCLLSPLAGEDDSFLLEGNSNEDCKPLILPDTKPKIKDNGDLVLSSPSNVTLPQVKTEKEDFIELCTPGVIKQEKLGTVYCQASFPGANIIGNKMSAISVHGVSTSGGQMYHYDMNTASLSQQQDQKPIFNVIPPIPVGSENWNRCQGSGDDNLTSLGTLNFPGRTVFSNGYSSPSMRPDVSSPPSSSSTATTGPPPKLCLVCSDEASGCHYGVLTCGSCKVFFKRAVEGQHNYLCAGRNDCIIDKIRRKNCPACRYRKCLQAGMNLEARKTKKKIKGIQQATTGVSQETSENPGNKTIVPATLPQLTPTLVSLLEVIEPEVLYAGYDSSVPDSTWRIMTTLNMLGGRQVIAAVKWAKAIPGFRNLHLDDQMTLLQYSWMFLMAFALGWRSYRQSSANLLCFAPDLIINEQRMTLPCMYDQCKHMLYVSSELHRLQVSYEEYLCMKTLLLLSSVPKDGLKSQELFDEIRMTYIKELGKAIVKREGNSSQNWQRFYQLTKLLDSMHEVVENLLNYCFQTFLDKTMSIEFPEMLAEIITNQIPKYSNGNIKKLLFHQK

| Structure (SMILES) | activity change, negative = inhibition [1] [%] | activity change, negative = inhibition [2] [%] | activity, negative = inhibition [3] [%] | Potency [4] |
| --- | --- | --- | --- | --- |
| COc1ccc(OC)c(C2C(C#N)=C(N)Oc3cc(C)[nH]c(=O)c32)c1 (configuration not stated) | -7.62 | -4.06 | 3.99 | > 20.6 µM |
| O=C(CN1C(=O)c2ccccc2C1=O)OCN1C(=O)c2ccccc2C1=O | 8.86 | -11.6 | 6.85 | > 20.6 µM |
| CCCCCCCC(=O)OCC(=O)[C@@]1(O)CC[C@H]2[C@@H]3CCC4=CC(=O)CC[C@]4(C)[C@H]3[C@@H](O)C[C@@]21C | -9.61 | -28.6 | 7.91 | 0.00571 µM (active) |
| CC(=O)C1=C(O)C(=O)N(c2ccc(Br)cn2)C1c1ccccc1F (configuration not stated) | -1.6 | 1.82 | -16.8 | > 20.6 µM |
| Cn1c(=O)c2c(nc(NCCCO)n2Cc2cccc(C(F)(F)F)c2)n(C)c1=O | 8.4 | 7.97 | -3.72 | > 20.6 µM |
| CCOC(=O)C1CCCN(c2nc3ccccc3nc2C(C#N)C(=O)OCCOC)C1 (configuration not stated) | -28.5 | -3.48 | -2.06 | > 20.6 µM |
| O=C(C1=C(O)C(=O)N(CCCN2CCOCC2)C1c1ccccn1)c1cccs1 (configuration not stated) | -0.154 | -1.18 | -0.582 | > 20.6 µM |
| CCCCOc1ccc(C(=O)NCC(=O)NCC(=O)OCC)cc1 | -0.159 | -7.6 | -5.03 | > 20.6 µM |
| COCCOC(=O)C1=C(C)NC(SCC(=O)NC(C)(C)C)=C(C#N)C1c1ccco1 (configuration not stated) | -20.5 | 12.6 | -8.48 | > 20.6 µM |
| COc1ccc(/C(O)=C2\C(=O)C(=O)N(CCN(C)C)C2c2cccc(OC)c2OC)cc1Cl (configuration not stated) | -2.56 | 11.9 | 8.3 | > 20.6 µM |
| CCCn1nnc(NC(=O)c2cc(Br)cc(Br)c2OC)n1 | -4.03 | -11.1 | -4.41 | > 20.6 µM |
| Cc1c(C(Nc2ccccn2)c2ccccc2)c(=O)n(-c2ccccc2)n1C (configuration not stated) | -3.17 | 2.74 | 8.77 | > 20.6 µM |
| CC1C[C@@]2(NC(=O)NC2=O)C(C)CN1C (some centres not stated) | 5.36 | -4.32 | 5.03 | > 20.6 µM |
| CSc1nncc(=O)[nH]1 | 16.2 | 0.69 | -3.78 | > 20.6 µM |
| COc1ccccc1-n1c(=O)c2c3c(sc2n2c(SC(C)C)nnc12)CCC3 | -5.57 | -27.1 | 10.5 | > 20.6 µM |
| Cc1cc2c(c(=O)o1)C(CC(C)C)C(C#N)=C(N)O2 (configuration not stated) | 14.1 | 4.64 | 1.38 | > 20.6 µM |
| CCOC(=O)c1c(NC(=O)CN2CCOCC2)sc2c1CC(C)(C)OC2 | -15.6 | 12.7 | -6.32 | > 20.6 µM |
| Oc1ccc(C=Nc2ccc3ncccc3c2)c(O)c1 | 26.2 | -26.8 | 13.2 | > 20.6 µM |
